# Where “and” joins values, the source holds several entries; their conditions need not be identical. Identical values can stand only once. Results filed as inconclusive are left out. Where a structure was tested more than once in an assay, its records may differ in their call. Calls of active or inactive are those of the source. Unless noted, the call rests on the fitted dose curve; in most records, active means well fitted curve in the direction sought with a large enough effect; inconclusive means small, poorly fitted or top-dose-only effect, or another doubt; inactive means no such curve, though single readings can be large; an effect the other way counts as inactive or inconclusive.
# How the values were obtained:
# [1] = Cell Proliferation Assay against the HBL1 Cell Line (AID 651646); conditions: HBL1 DLBCL cells; at 46.1 µM (top of the series);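 further: cells exposed to compound for 48 h before reading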
# In short: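 HBL1, 500 cells/well, RPMI no phenol red + 5% FBS; cpd pinned, 48 h 37C/5% CO2; CellTiter-Glo, 15 min RT, luminescence. % activity: DMSO = 100%, bortezomib 9.2 uM final = 0%.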
# [2] = Cell Proliferation Assay against the TMD8 Cell Line (Caspase readout at 16 hrs) (AID 651712); further: potency means the concentration at half of the fitted maximal effect
# In short: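 Caspase-Glo luminescence after 16 h compound exposure of TMD8 cells, 37 °C, 5% CO2. Medium: RPMI without phenol red, 5% FBS. Normalisation: DMSO = 0%, bortezomib 9.2 uM final = 100%.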
# [3] = Cell Proliferation Assay against the TMD8 Cell Line (AID 651645); conditions: TMD8 DLBCL cell line proliferation/viability; at 46.1 µM (top of the series);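 further: cells exposed to compound for 48 h before reading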
# In short: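 Viability by CellTiter-Glo after 48 h compound exposure of 500 log-phase TMD8 cells per well (RPMI, 5% FBS). Percent activity scaled between DMSO (100%) and 9.2 uM final bortezomib (0%).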
# [4] = Cell Proliferation Assay against the TMD8 Cell Line (Caspase readout at 8 hrs) (AID 651713); further: potency means the concentration at half of the fitted maximal effect
# In short: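 Luminescent caspase 3/7 assay; TMD8 cells, 8 h treatment at 37C, 5% CO2. Normalisation: DMSO 0%, 9.2 uM bortezomib 100%.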
# [5] = qHTS assay for small molecule agonists of the antioxidant response element (ARE) signaling pathway (AID 651741; active means well fitted activation curve with a large enough effect in the signal ratio; the % refers to the signal ratio; further: potency means the concentration at half of the fitted maximal effect; on activation: % of control where 0% means no effect)
# In short: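 HepG2 ARE-bla reporter cells, 2,000/well; 5 h settle at 37 C/5% CO2; compound pin transfer (23 nL, DMSO); 16 h at 37 C; LiveBLAzer B/G FRET substrate, 2 h RT; fluorescence intensity read.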
# [6] = qHTS assay for small molecule activators of the p53 signaling pathway (AID 651743; active means well fitted activation curve with a large enough effect in the signal ratio, not every such curve was filed as active; the % refers to the signal ratio; further: % of control where 0% means no effect); conditions: HCT-116 p53RE-bla, beta-lactamase FRET ratio, 16 h; stronger effect = higher value
# In short: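 Reporter: beta-lactamase driven by p53 response elements, stably integrated in HCT-116 cells. Cells seeded at 4,000/well, 5 h preincubation, compound (DMSO) 16 h at 37 C; B/G FRET substrate 2 h RT; fluorescence intensity read.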
# [7] = qHTS assay for small molecule activators of the nuclear factor-kappa B (NF-kB) signaling pathway (AID 651749; active means well fitted activation curve with a large enough effect in the signal ratio; the % refers to the signal ratio; further: % of control where 0% means no effect); conditions: NF-kB-bla ME-180 cells, beta-lactamase FRET ratio, 16 h; stronger effect = higher value
# In short: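 NF-kB-bla ME-180 cells, 2,000/well; 23 nL compound or DMSO pinned; 16 hr, 37C/5% CO2; beta-lactamase FRET read-out.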
# [8] = qHTS assay for small molecule disruptors of the mitochondrial membrane potential - 1 hr assay (AID 651754; calls by dose curve; further: on the % scale 0 is the no-effect control and ±100 the full control effect; nearly all actives have a fitted effect of over 35% in size)
# In short: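 In this qHTS format, a 1 hr compound treatment of HepG2 cells precedes Mito-MPS staining, and membrane potential is judged from aggregate (red) against monomer (green) fluorescence intensity.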
# [9] = qHTS assay for small molecule disruptors of the mitochondrial membrane potential - 5 hr assay (AID 651755; calls by dose curve; further: on the % scale 0 is the no-effect control and ±100 the full control effect; nearly all actives have a fitted effect of over 40% in size)
# In short: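 Read-out: ratiometric Mito-MPS fluorescence, green monomer (ex 490/em 535) vs red mitochondrial aggregate (ex 540/em 590). HepG2 cells treated 5 hr at 37C before 30 min dye loading.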
# [10] = target: Tumor necrosis factor (Homo sapiens) (UniProt P01375); test: qHTS assay to identify small molecules that stimulate Tumor Necrosis Factor-alpha (TNF-alpha) secretion (AID 651757; active means well fitted curve in the direction sought with a large enough effect in the signal ratio; the % refers to the signal ratio; further: 0% is about no effect)
# In short: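 Using 3000 THP-1 cells per well, compounds and controls were applied for 17 hrs at 37 C. Detection followed with two labeled anti-TNF-alpha antibodies (cryptate donor, XL665 acceptor) for 3 hr at room temperature, measured by TR-FRET.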
# Tumor necrosis factor (Homo sapiens), sequence (P01375 whole entry, looked up): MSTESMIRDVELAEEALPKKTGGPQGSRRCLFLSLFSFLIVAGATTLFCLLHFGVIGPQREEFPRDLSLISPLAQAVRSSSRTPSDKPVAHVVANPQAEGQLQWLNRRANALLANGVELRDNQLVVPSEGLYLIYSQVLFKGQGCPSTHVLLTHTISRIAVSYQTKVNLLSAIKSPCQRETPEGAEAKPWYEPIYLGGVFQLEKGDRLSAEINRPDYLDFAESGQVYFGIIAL
smiles,measurement,setting,value
COc1cc2nccc(Oc3ccc(NC(=O)Nc4cc(C)on4)c(Cl)c3)c2cc1OC,"viability, percent of control",[1],26.7%
CC(=O)NCCC(=O)N[C@@H](CCC(N)=O)C(=O)N[C@@H](CO)C(=O)N[C@@H](CCC(N)=O)C(=O)N[C@@H](CCC(N)=O)C(=O)N[C@H](C(=O)N[C@@H](Cc1ccccc1)C(=O)N[C@]1(C)CCCCCCC=CCCC[C@@](C)(C(=O)N[C@@H](CCC(N)=O)C(=O)N[C@@H](CC(N)=O)C(N)=O)NC(=O)[C@H](CC(C)C)NC(=O)[C@H](CC(C)C)NC(=O)[C@@H](CCCNC(=N)N)NC(=O)[C@H](Cc2c[nH]c3ccccc23)NC(=O)[C@H](CC(C)C)NC(=O)[C@H](CC(N)=O)NC1=O)[C@H](C)O,"viability, percent of control",[1],3.58%
same,Potency,[2],inactive
CCN(CC)CCCCNc1nc2cc(Cl)c(Cl)cc2nc1-c1ccc(-c2cccs2)s1,"viability, percent of control",[1],1.92%
same,Potency,[2],inactive
CC(C)Oc1cc(Nc2nc(N[C@@H](C)c3ccc(F)cn3)ncc2Cl)[nH]n1,"viability, percent of control",[1],13.4%
same,Potency,[2],inactive
COc1cccc(OC)c1-c1cc(C(=O)NC2(C(=O)O)C3CC4CC(C3)CC2C4)nn1-c1ccnc2cc(Cl)ccc12 (centres undefined),"viability, percent of control",[1],3.08%
same,Potency,[2],23.5 µM (active)
Cc1ccc(C(=O)N(CCCN)[C@@H](c2nc3cc(Cl)ccc3c(=O)n2Cc2ccccc2)C(C)C)cc1,"viability, percent of control",[1],1.66%
CCc1cc(-c2n[nH]c(C)c2-c2ccc3c(c2)OCCO3)c(O)cc1O,"viability, percent of control",[1],34.6%
same,Potency,[2],23.5 µM (active)
Cc1csc(-c2nnc(Nc3ccc(Oc4ncccc4-c4ccnc(N)n4)cc3)c3ccccc23)c1,"viability, percent of control",[1],63.2%
same,Potency,[2],23.5 µM (active)
CCNC(=O)c1noc(-c2cc(C(C)C)c(O)cc2O)c1-c1ccc(CN2CCOCC2)cc1,"viability, percent of control",[1],47.2%
CC(C)C[C@H](NC(=O)c1cc2ccccc2s1)C(=O)N1CCN(C(=O)[C@H](CO)NS(=O)(=O)c2ccc(Cl)cc2Cl)CC1,viability (% of control),[3],-0.483%
same,"viability, percent of control",[1],3.69%
CN1C(=O)C(Cc2c[nH]c3ccccc23)NC1=S (centres undefined),viability (% of control),[3],80.6%
same,"viability, percent of control",[1],98.6%
same,Potency,[2],inactive
same,Potency,[4],inactive
CC(O)=C(C#N)C(=O)Nc1ccc(C(F)(F)F)cc1,"viability, percent of control",[1],56.6%
same,Potency,[2],inactive
same,Potency,[4],inactive
COc1c(C)cnc(Cn2cnc3c(Cl)nc(N)nc32)c1C,"viability, percent of control",[1],59.9%
same,Potency,[4],inactive
O=C(O)c1ccc(O)c2ncc(N3CCOCC3)cc12,"viability, percent of control",[1],74%
same,Potency,[2],inactive
same,Potency,[4],inactive
Cc1cc2c(cc1C1(c3ccc(C(=O)O)cn3)CC1)C(C)(C)CCC2(C)C,"viability, percent of control",[1],48.2%
same,Potency,[2],inactive
same,Potency,[4],inactive
COc1cc2c(cc1OC)CC(=O)N(CCCN(C)C[C@H]1Cc3cc(OC)c(OC)cc31)CC2,"viability, percent of control",[1],122%
same,Potency,[2],inactive
same,Potency,[4],inactive
CCCCCCCCCCCCCC(=O)N[C@H](CO)[C@H](O)c1ccc([N+](=O)[O-])cc1,"viability, percent of control",[1],21.7%
same,Potency,[4],inactive
Nc1ccc(-c2ccc3ncc4ccc(=O)n(-c5cccc(C(F)(F)F)c5)c4c3c2)cn1,"viability, percent of control",[1],8.06%
same,Potency,[2],0.118 µM (active)
CCC=CC[C@H]1C(=O)CC[C@@H]1CC(=O)OC,"viability, percent of control",[1],109%
same,Potency,[2],inactive
same,Potency,[4],inactive
Cc1ccc(NC(=O)c2ccc(CN3CCN(C)CC3)cc2)cc1Nc1nc(-c2cccnc2)cs1,"viability, percent of control",[1],11%
same,Potency,[2],inactive
same,Potency,[4],23.5 µM (active)
Cn1cc(-c2ccc3nnc(Sc4ccc5ncccc5c4)n3n2)cn1,"viability, percent of control",[1],119%
same,Potency,[2],inactive
same,Potency,[4],inactive
CCCCn1c(=O)n(Cc2ccccc2F)c(=O)c2[nH]c(Cc3ccc(NC(C)=O)cc3)nc21,"viability, percent of control",[1],4.28%
same,Potency,[2],inactive
same,Potency,[4],inactive
OCCn1cc(-c2ccc3c(c2)CCC3=NO)c(-c2ccncc2)n1,"viability, percent of control",[1],133%
same,Potency,[2],inactive
same,Potency,[4],inactive
CC(C)C[C@@H](C(=O)N[C@H](C(=O)OC1CCCC1)c1ccccc1)[C@H](O)C(=O)NO,"viability, percent of control",[1],6.68%
same,Potency,[4],inactive
CC(C)n1c(C=C[C@H](O)C[C@H](O)CC(=O)O)c(-c2ccc(F)cc2)c2ccccc21,Potency,[2],inactive
same,Potency,[4],inactive
CN(C)CCN(C)C(=O)c1ccc(NC(=O)Nc2ccc(-c3nc(N4CCOCC4)c4ccn(CC(F)(F)F)c4n3)cc2)cc1,"viability, percent of control",[1],1.25%
same,Potency,[4],29.6 µM (active)
O=C1C(CCC(O)c2ccc(F)cc2)C(c2ccc(O)cc2)N1c1ccc(F)cc1 (centres undefined),"viability, percent of control",[1],68%
same,Potency,[4],inactive
COc1nc(C)cnc1NS(=O)(=O)c1cccnc1-c1ccc(-c2nnco2)cc1,"viability, percent of control",[1],92.3%
same,Potency,[2],inactive
same,Potency,[4],inactive
O=C(Nc1cccc(Cl)c1)Nc1ncc(CCNc2ncnc3ccsc23)s1,"viability, percent of control",[1],2.32%
same,Potency,[2],inactive
same,Potency,[4],inactive
Cc1cccc(Nc2nc(N[C@@H]3CCCC[C@H]3N)ncc2C(N)=O)c1,"viability, percent of control",[1],2.69%
same,Potency,[4],inactive
CNC(=O)c1cc(Oc2ccc(NC(=O)Nc3ccc(Cl)c(C(F)(F)F)c3)c(F)c2)ccn1,"viability, percent of control",[1],4.87%
same,Potency,[2],inactive
same,Potency,[4],inactive
Cc1nn(Cc2ccccc2Cl)c(C)c1CN(C)CC(O)COc1ccc(Cl)cc1 (centres undefined),"viability, percent of control",[1],2.62%
same,Potency,[4],inactive
NC(=O)c1ccc(N(C(N)=O)c2c(F)cccc2F)nc1-c1ccc(F)cc1F,"viability, percent of control",[1],110%
same,Potency,[2],inactive
same,Potency,[4],inactive
C[C@@H]1C[C@H]2[C@@H]3CCC4=CC(=O)C=C[C@]4(C)[C@@]3(F)[C@@H](O)C[C@]2(C)[C@@]1(O)C(=O)CO,Potency,[5],42.2 µM (active) and inactive
same,activation,[6],-3.68% (inactive) and -5.63% (inactive)
same,activation,[7],-2.02% (inactive) and -1.92% (inactive)
same,outcome,[8],inactive
same,outcome,[9],inactive
same,outcome,[10],inactive
CCCCc1ccc(NS(=O)(=O)c2ccc(C)c(C(=O)N3CCN(c4cccc(C)c4C)CC3)c2)cc1,"viability, percent of control",[1],6.19%
same,Potency,[2],20.9 µM (active)
CCC(=O)N1CCN(c2ccc(-n3c(=O)ccc4cnc5ccc(-c6cnc7ccccc7c6)cc5c43)cc2C(F)(F)F)CC1,"viability, percent of control",[1],4.82%
same,Potency,[2],18.7 µM (active)
same,Potency,[4],inactive

# Source: PubChem BioAssay (NCATS)
